From PubChem BioAssay (NCATS)
Values joined by “and” are separate entries in the source; they are usually repeats but may differ in a detail not shown here. Identical values can stand only once. Inconclusive results are not listed. A number with no mark means an inactive call. Active and inactive are the calls of the source. Unless noted, calls follow the shape of the dose curve; as a rule, active = well fitted curve in the direction sought with a large enough effect; inconclusive = small, poorly fitted or top-dose-only effect, or another doubt; inactive = no such curve, though single readings can be large; an effect the other way counts as inactive or inconclusive.

Target: Nuclear receptor ROR-gamma (Homo sapiens) (UniProt P51449)
Sequence (P51449 whole entry, looked up): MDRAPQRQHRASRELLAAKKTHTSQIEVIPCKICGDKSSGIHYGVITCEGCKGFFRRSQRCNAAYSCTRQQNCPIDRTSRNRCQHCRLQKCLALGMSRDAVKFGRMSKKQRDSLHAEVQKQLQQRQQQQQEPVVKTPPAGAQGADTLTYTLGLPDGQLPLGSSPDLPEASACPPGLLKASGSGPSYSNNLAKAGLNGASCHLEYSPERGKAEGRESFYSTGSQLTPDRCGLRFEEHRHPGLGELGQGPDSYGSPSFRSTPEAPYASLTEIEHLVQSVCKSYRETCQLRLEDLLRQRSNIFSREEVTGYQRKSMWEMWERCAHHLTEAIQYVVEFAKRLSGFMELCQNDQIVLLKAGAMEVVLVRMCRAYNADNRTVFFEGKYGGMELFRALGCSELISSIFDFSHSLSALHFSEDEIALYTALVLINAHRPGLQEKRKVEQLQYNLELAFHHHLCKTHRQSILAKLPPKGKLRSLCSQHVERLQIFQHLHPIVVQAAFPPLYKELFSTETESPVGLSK
Assay: qHTS assay for small molecule antagonists of the retinoid-related orphan receptor gamma (ROR-gamma) signaling pathway (AID 651802);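 also: luciferase reporter luminescence driven by ROR response element; % is scaled to controls: 0 for no effect and ±100 for the full control effect; nearly all actives have a fitted effect of over 60% in size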
Conditions: ROR-gamma antagonist cell reporter assay; series mostly up to 92.2 µM; activity change, negative = inhibition: at the top concentration
How it was run: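 CHO cells with TET-inducible ROR-gamma and RORE-luciferase reporter, dosed then doxycycline-induced. After 16 h at 37C, One-Glo luminescence read; decreased signal indicates antagonism.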

Row | Compound | activity change, negative = inhibition
1 | C=Cc1ccccc1 | 19.5%
2 | O=C(O)CC(O)(CC(=O)O)C(=O)O | -22%
3 | CN(C)Cc1ccccc1 | 0.108%
4 | COC(C)=O | -2.41%

System: not listed separately
Assay: qHTS assay for small molecule agonists of the antioxidant response element (ARE) signaling pathway measured by Nrf2-dependant transcriptional activity (AID 720636; active = well fitted curve in the direction sought with a large enough effect in the repeat runs; an effect the other way counts as inactive or inconclusive;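 also: HepG2 cells with an ARE-driven luciferase reporter; % of control where 0% means no effect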)
Conditions: ARE-luc HepG2, Nrf2 luciferase reporter, 16 h; series mostly up to 92.4 µM; activation: at the top concentration
How it was run: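 ONE-Glo luminescence, read 30 min after reagent addition at room temperature, reflected ARE reporter activity in HepG2 cells that had been incubated with compound for 16 hr at 37 C in 1% dialyzed FBS.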

Row | Compound | activation | outcome
5 | CCCCCCCC/C=C\CCCCCCCC(=O)OC[C@@H](O)[C@H]1OC[C@H](O)[C@H]1O | -0.0383% | –
6 | C=Cc1ccccc1 | – | inactive
7 | CN(C)Cc1ccccc1 | -0.913% | –
8 | CC(=O)S[C@@H]1CC2=CC(=O)CC[C@]2(C)[C@H]2CC[C@@]3(C)[C@@H](CC[C@@]34CCC(=O)O4)[C@H]12 | -0.0725% | –
9 | CCCCCCCCCC(=O)O | – | inactive
10 | COC(C)=O | -0.168% | –
11 | O=S(=O)(c1ccccc1)N(CC(F)(F)F)c1ccc(C(O)(C(F)(F)F)C(F)(F)F)cc1 | -4.39% | –

System: not listed separately
Assay: qHTS assay for small molecule antagonists of the retinoid-related orphan receptor gamma (ROR-gamma) signaling pathway - cell viability counter screen (AID 720652; active = well fitted curve in the direction sought with a large enough effect in the repeat runs; an effect the other way counts as inactive or inconclusive;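 also: compound exposure lasted 16 hr before ATP read; % is scaled to controls: 0 for no effect and ±100 for the full control effect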)
Conditions: RORgamma reporter cell line viability counter screen; series mostly up to 92.2 µM; activity change, negative = cytotoxicity: at the top concentration
How it was run: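 CHO cells carrying TET-inducible ROR and RORE-luciferase reporter, plated 5 hr, then dosed with compound plus doxycycline. After 16 hr at 37 C, viability read as intracellular ATP by CellTiter-Glo luminescence.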

Row | Compound | activity change, negative = cytotoxicity
12 | C=Cc1ccccc1 | 10.9%
13 | O=C(O)CC(O)(CC(=O)O)C(=O)O | 1.08%
14 | CN(C)Cc1ccccc1 | 13.4%
15 | CCCCCCCCCC(=O)O | -5.69%
16 | COC(C)=O | 12.7%

System: not listed separately
Assay: qHTS assay for small molecule agonists of the antioxidant response element (ARE) signaling pathway measured by Nrf2-dependant transcriptional activity - cell viability counter screen (AID 720653; active = well fitted curve in the direction sought with a large enough effect in the repeat runs; an effect the other way counts as inactive or inconclusive; also: % is scaled to controls: 0 for no effect and ±100 for the full control effect)
Conditions: ARE-bla HepG2 viability, CellTiter-Glo ATP luminescence, 16 h; stronger effect = lower value
How it was run: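 ARE-bla HepG2 cells (2,000/well) rested 5 hrs at 37C/5% CO2, then exposed to compounds in DMSO for 16 hrs. Viability was read in the same wells as intracellular ATP by luminescence, 30 min at room temperature after reagent addition.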

Row | Compound | max response
17 | CCCCCCCC/C=C\CCCCCCCC(=O)OC[C@@H](O)[C@H]1OC[C@H](O)[C@H]1O | 4.25%
18 | C=Cc1ccccc1 | 5.41% and 3.34%
19 | O=C(O)CC(O)(CC(=O)O)C(=O)O | 1.31% and -9.81% and -4.69%
20 | CN(C)Cc1ccccc1 | -3.95%
21 | CC(=O)S[C@@H]1CC2=CC(=O)CC[C@]2(C)[C@H]2CC[C@@]3(C)[C@@H](CC[C@@]34CCC(=O)O4)[C@H]12 | -12%
22 | CCCCCCCCCC(=O)O | -4.59% and -4.9%
23 | COC(C)=O | 11.2%
24 | O=S(=O)(c1ccccc1)N(CC(F)(F)F)c1ccc(C(O)(C(F)(F)F)C(F)(F)F)cc1 | -21.3%

System: not listed separately
Assay: qHTS Assay for Identifying Gametocytocidal Compounds (AID 743244);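 also: % is scaled to controls: 0 for no effect and ±100 for the full control effect; actives lower the fluorescent signal which means gametocytes are killed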
Conditions: P. falciparum 3D7 stage III-V gametocytes, alamarBlue, 72 h; max response: stronger effect = lower value
How it was run: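 Fluorescence at Ex 525/Em 598 nm, recorded 24 h after alamarBlue addition, reports residual metabolic activity of 3D7 gametocytes (stages III–V) following 72 h compound exposure at 37 °C, 5% CO2.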

Row | Compound | max response
25 | CCCCCCCC/C=C\CCCCCCCC(=O)OC[C@@H](O)[C@H]1OC[C@H](O)[C@H]1O | -9.22%
26 | NCCCC[C@H](NC(=O)[C@@H]1CCCN1C(=O)[C@@H]1CSSC[C@H](N)C(=O)N[C@@H](Cc2ccc(O)cc2)C(=O)N[C@@H](Cc2ccccc2)C(=O)N[C@@H](CCC(N)=O)C(=O)N[C@@H](CC(N)=O)C(=O)N1)C(=O)NCC(N)=O | -14.9% and -14.7%
27 | C=Cc1ccccc1 | 5.81%
28 | C/C=C(/CC[C@@H](C)[C@H]1CC[C@H]2C3=CC[C@H]4[C@H](C)[C@@H](O)CC[C@]4(C)[C@H]3CC[C@]12C)C(C)C | -5.29%
29 | Cc1cc(-n2c(=O)[nH]c(=O)n(C)c2=O)ccc1Oc1ccc(S(=O)(=O)C(F)(F)F)cc1 | -1.23%
30 | CS(=O)(=O)NC(=O)CCC/C=C\C[C@H]1C(=O)C[C@@H](O)[C@@H]1/C=C/[C@H](O)COc1ccccc1 | -11.4%
31 | O=C(O)[C@@H](O)[C@H](O)[C@H](O)[C@@H](O)C(=O)O (tested in a mixture with another compound) | 5.9%
32 | COCC1=C(C(=O)OC(C)OC(=O)OC(C)C)N2C(=O)[C@@H](NC(=O)/C(=N\OC)c3csc(N)n3)[C@H]2SC1 (some centres undefined) | -2.17% and -16.2%
33 | O=C(Cn1cnnn1)N[C@@H]1C(=O)N2C(C(=O)O)=C(CSc3nncs3)CS[C@H]12 | 1.4% and 3.1%
34 | O=C(O)CC(O)(CC(=O)O)C(=O)O | -12%
35 | CC(C)(S)C(=O)N[C@@H](CS)C(=O)O | -15.4% and 8.89%
36 | CC(=O)OCC(=O)[C@@]1(O)[C@H](C)C[C@H]2[C@@H]3C[C@H](F)C4=CC(=O)C=C[C@]4(C)[C@H]3[C@@H](O)C[C@@]21C | -15.2%
37 | CO/N=C(\C(=O)N[C@@H]1C(=O)N2C(C(=O)OCOC(=O)C(C)(C)C)=C(/C=C\c3scnc3C)CS[C@H]12)c1csc(N)n1 | -6.43%
38 | CCCCCCCCCCCCCCCC(=O)OCCC1CCN(CCCN2c3ccccc3Sc3ccc(S(=O)(=O)N(C)C)cc32)CC1 | -11.1%
39 | CN(C)Cc1ccccc1 | 9.16%
40 | O=[N+]([O-])c1ccc(Oc2ccc(N=C=S)cc2)cc1 | 16.5%
41 | CC(=O)S[C@@H]1CC2=CC(=O)CC[C@]2(C)[C@H]2CC[C@@]3(C)[C@@H](CC[C@@]34CCC(=O)O4)[C@H]12 | 15.7%
42 | O=C1O[C@@H]2[C@@H](O)[C@H](O)O[C@@H]2[C@H]1O | 3.86%

Row | Compound | max response
43 | CCCCCCCCCC(=O)O | 10.1%
44 | C[C@H]1C[C@@H]2[C@H]([C@@H](O)C[C@@]3(C)[C@H]2CC[C@]3(O)C(=O)COC(=O)CCC(=O)O)[C@@]2(C)C=CC(=O)C=C12 | -6.5%
45 | CS(=O)(=O)OCCCNCCCOS(C)(=O)=O | -15.1%
46 | NCCCC(=O)O | 8.69% and -6.82%
47 | O=P(O)(O)OC(Cn1cncn1)(Cn1cncn1)c1ccc(F)cc1F | 1.82%
48 | CCOC(=O)COc1ccc2c(=O)cc(-c3ccccc3)oc2c1 | 51.1% and 12.3%
49 | Oc1cccc(-c2c3nc(c(-c4cccc(O)c4)c4ccc([nH]4)c(-c4cccc(O)c4)c4nc(c(-c5cccc(O)c5)c5ccc2[nH]5)CC4)C=C3)c1 | -1.27% and -6.31%
50 | COC(C)=O | 1.99%
51 | CN=C(NC)NCc1ccccc1 | 13.1%
52 | CCCC(=O)N1CCCN(c2nc(N)c3cc(OC)c(OC)cc3n2)CC1 | 16.2%
53 | NCCC[C@H](N)C(=O)O | -1.29%
54 | O=C1C(c2[nH]c3ccc(S(=O)(=O)O)cc3c2O)=Nc2ccc(S(=O)(=O)O)cc21 | -2.9% and 36.3% and 37.5%
55 | CCCCOC(=O)C(=O)Nc1cccc(-c2nn[nH]n2)c1 | 31.5%
56 | Cc1c(N)nc(C(CC(N)=O)NCC(N)C(N)=O)nc1C(=O)NC(C(=O)NC(C)C(O)C(C)C(=O)NC(C(=O)NCCc1nc(-c2nc(C(=O)NCCCN[C@@H](C)c3ccccc3)cs2)cs1)C(C)O)C(O[C@@H]1O[C@@H](CO)[C@@H](O)[C@H](O)[C@@H]1O[C@H]1O[C@H](CO)[C@@H](O)[C@H](OC(N)=O)[C@@H]1O)c1cnc[nH]1 (some centres undefined) | 6.97%
57 | CCOC(=O)COc1ccc2c(C)c(CCN(CC)CC)c(=O)oc2c1 | 15%
58 | CCN1CCCC1CNC(=O)c1cc(S(=O)(=O)CC)ccc1OC (centres undefined) | -5.69% and 12.8%
59 | Nc1ncnc(Nc2ccc(Cl)cc2)n1 | -12%
